{"source": "PubChem BioAssay (NCATS)", "note": "Results filed as inconclusive are left out. A call without a number means that no potency is given here. A number with no mark means an inactive call. Active and inactive are the calls of the source. Calls come from the whole dose curve; as a rule, active = well fitted inhibition curve with a large enough effect; inconclusive = small, poorly fitted or top-dose-only effect; inactive = no such curve, though single readings can be large or run the other way. Potency is the fitted concentration of half-maximal effect.", "data": [{"assay": "Primary fluorescence-based thiol-reactive (MSTI) qHTS assay for identification of artifact compounds. (AID 1845221); note: nearly all actives have a fitted effect of over 65% in size;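 for activity change, negative = thiol reactive: thiol-reactive compounds lower the probe fluorescence signal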", "settings": "MSTI thiol-reactivity probe, 1 h; series mostly up to 53.8 µM", "from_the_text": "PI: Alexander Tropsha Ph.D.\nUNC Eshelman School of Pharmacy\nUniversity of North Carolina, Chapel Hill, North Carolina\nHits from high-throughput screening (HTS) of chemical libraries are often false positives due to their interference with the assay detection technology. In response to this problem, we generated the largest publicly available library of chemical liabilities and developed a free webtool to predict HTS artifacts, both of which are described herein. More specifically, we generated, curated, and integrated HTS datasets for thiol reactivity, redox activity, and luciferase (firefly and nano) activity. Using these curated datasets, we developed and validated several Quantitative Structure-Interference Relationship (QSIR) models to predict nuisance behavior. […] These models were employed for virtual profiling of the National Center for Advancing Translational Science's (NCATS) in-house library, and 256 compounds for each assay were selected for the experimental validation of nuisance behavior. The BA for these external predictions ranged from 58 to 78% for compounds within the applicability domains of the models. […] The models developed in this study, along with aggregation models previously developed by our group (SCAM Detective) were implemented in \"Liability Predictor,\" an online tool which may be used as part of chemical library design or for triaging HTS hits. Both the models and the curated datasets are publicly available at https://liability.mml.unc.edu/.\nSEQUENCE No. (e.g., 1, 2, 3, etc.); […] (e.g., Cells, Incubation, Reagent, etc.); VALUE; DESCRIPTION.\n1; Reagent; 4 uL; […].\n2; Compounds and control; 16 nL; Kalypsis pin tool (Wako USA) equipped with a 1536-well pin head.\n4; Detection; Fluorescence, ViewLux microplate reader, 525 nm excitation, 598 nm emission.\nNOTES (numbers refer to Sequence numbers above)\n1. Assays determining (E)-2-(4-mercaptostyryl)-1,3,3-trimethyl-3H-indol-1-ium (MSTI) reactivity were performed as previously described in the literature with modifications for the quick identification of compounds reacting with thiol. In brief, 4 uL of MSTI or positive control Acetyl-MSTI (final concentrations of 4 uM and 4 uM, respectively) in assay buffer (2% DMSO in 1X PBS pH 7.4) was dispensed into all wells of a 1536-well assay plate (solid-bottom black plate; Greiner Bio One, Monroe, NC).\n2. A Wako Pin-tool (Wako Automation, Richmond, VA) was used to transfer 16 nL of compounds (consisting of 7-plates in qHTS format, final concentration range 18.3 nM to 114 uM) or control MLS001163887 (final concentration range 1.22 nM to 40 uM).\n3. Plates were centrifuged (121xg, 15 seconds) and incubated for 1 hour at room temperature protected from light.\n4. Samples were read for fluorescence (Ex/Em = 525(20)/598(25) nm) on a ViewLux CCD imager (PerkinElmer). Data were normalized to Acetyl-MSTI (0% activity) and MSTI (100% activity) and the resulting percent inhibition data were fitted to a 4-parameter Hill equation using NCATS in-house software.", "values": [{"smiles": "C=C1CC[C@H]2[C@@H](/C=C(\\C)C(=O)[C@@]3(OC(C)=O)C[C@H](C)[C@H](OC(C)=O)[C@@H]3[C@H]1OC(C)=O)C2(C)C", "Potency": "inactive"}, {"smiles": "CCNC(=O)[C@H]1O[C@H](n2cnc3c(NCC(c4ccccc4)c4ccccc4)nc(C(=O)NCCNC(=O)NC4CCN(c5ccccn5)CC4)nc32)[C@H](O)[C@@H]1O", "Potency": "inactive"}, {"smiles": "CCc1cc2c(=O)c(-c3nc4ccccc4s3)coc2c(CN2CCCCC2)c1O", "Potency": "inactive"}, {"smiles": "CC(C#N)C(C)O[C@@H]1O[C@H](CO)[C@@H](O)[C@H](O)[C@H]1O", "note": "(stereo not given in full)", "Potency": "26.7 µM (active)"}, {"smiles": "O=C(O)c1ccc(CCCc2ccc(OCCc3ccc(F)cc3)cc2)o1", "Potency": "inactive"}, {"smiles": "COc1cc(-c2cccc(O)c2)cc2c1OCO2", "Potency": "26.7 µM (active)"}, {"smiles": "O=C1CC(c2ccc([N+](=O)[O-])cc2)=NN1c1ccccc1", "Potency": "4.74 µM (active)"}, {"smiles": "COc1ccccc1[C@@H]1C2=C(CC(C)(C)CC2=O)Nc2n[nH]c(C(F)(F)F)c21", "Potency": "inactive"}, {"smiles": "C=C1CCC2C(OC(=O)C2(O)COC(C)=O)C2C(=C)C(O)CC12", "note": "(stereo not given)", "Potency": "7.36 µM (active)"}, {"smiles": "CC(C)(OC1OC(CO)C(O)C(O)C1O)C1CCC(O)(CO)C2CC(O)C(C)(O)C2C1", "note": "(stereo not given)", "Potency": "inactive"}, {"smiles": "OC1COC(OCC2OC(OCCc3ccccc3)C(O)C(O)C2O)C(O)C1O", "note": "(stereo not given)", "Potency": "4.12 µM (active)"}, {"smiles": "C[C@]1(OC(=O)/C=C/c2ccccc2)C[C@H](O)[C@]2(O)C=CO[C@@H](O[C@@H]3O[C@H](CO)[C@@H](O)[C@H](O)[C@H]3O)C12", "note": "(stereo not given in full)", "Potency": "inactive"}, {"smiles": "O=C(O)C[C@H](O)C[C@H](O)/C=C/c1c(C2CC2)nc2ccccc2c1-c1ccc(F)cc1", "Potency": "inactive"}, {"smiles": "CC1=C2C3OC(=O)C(C)C3(O)CCC2(C)CCC1=O", "note": "(stereo not given)", "Potency": "23.8 µM (active)"}, {"smiles": "CC1CCCC2OC2C(=O)c2c(O)cc(O)cc2CC(=O)O1", "note": "(stereo not given)", "Potency": "8.44 µM (active)"}, {"smiles": "C=C1C2=CC(O)C(C)C1(C)CC/C(C)=C/CCC1(C)OC1C2=O", "note": "(stereo not given)", "Potency": "inactive"}, {"smiles": "COC(=O)C[C@@H]1C(C(=O)O)=CO[C@@H](O[C@@H]2O[C@H](CO)[C@@H](O)[C@H](O)[C@H]2O)/C1=C\\COC(=O)/C=C\\c1ccccc1", "Potency": "inactive"}, {"smiles": "CC/C=C\\C[C@H]1C(=O)C=C[C@@H]1CCCCCCCC(=O)O", "Potency": "inactive"}, {"smiles": "C/C(=C\\CCC(C)(O)c1ccc(C)cc1)C(=O)O", "note": "(stereo not given)", "Potency": "inactive"}, {"smiles": "C[C@@H]1C[C@H](O)/C=C/[C@H](O)[C@@H](O)CC(=O)O1", "Potency": "inactive"}, {"smiles": "C[C@]1(O)CC[C@@H]2C(C(=O)O)=CO[C@@H](O[C@@H]3O[C@H](COC(=O)c4ccc(O)cc4)[C@@H](O)[C@H](O)[C@H]3O)[C@@H]21", "Potency": "10.3 µM (active)"}, {"smiles": "C=C(C)C(C)C1OC23CC4(CO2)C(CCC2C5(C)CCC(OC6OCC(O)C(OC7OC(CO)C(O)C(OC8OCC(O)C(O)C8O)C7O)C6OC6OC(CO)C(O)C6O)C(C)(C)C5CCC24C)C3C(C)(O)C1OC(C)=O", "note": "(stereo not given)", "activity change, negative = thiol reactive": "644% [at 11.5 µM]"}, {"smiles": "Cc1cc(Nc2ncc(Cl)c(Nc3ccccc3S(=O)(=O)C(C)C)n2)c(OC(C)C)cc1C1CCNCC1", "Potency": "inactive"}, {"smiles": "CCOc1c2c(c(OCC)c3ccccc13)C(=O)N(c1ccc(CC(=O)NS(=O)(=O)c3ccccc3)cc1)C2", "Potency": "inactive"}, {"smiles": "CC1(C)C(=O)N2c3ccccc3[C@]3(CC(n4cnc5ccccc5c4=O)C(=O)O3)[C@H]2N1O", "note": "(stereo not given in full)", "Potency": "inactive"}, {"smiles": "CC1(C)CC[C@]2(C(=O)O)CC[C@]3(C)C(=CCC4[C@@]5(C)CCC(O[C@@H]6OC[C@H](O)[C@H](O)[C@H]6O[C@@H]6O[C@H](CO)[C@@H](O)[C@H](O)[C@H]6O)[C@@](C)(CO)C5CC[C@]43C)[C@@H]2C1", "note": "(stereo not given in full)", "Potency": "inactive"}, {"smiles": "CNC(=O)c1ccc2cc([C@@]3(O)CCn4cncc43)ccc2c1", "Potency": "inactive"}, {"smiles": "C[C@@H]1O[C@@H](O[C@H]2[C@H](O[C@H]3[C@H](O[C@H]4CC[C@@]5(CO)C(CC[C@]6(C)C5CC=C5C7CC(C)(C)C[C@@H](O)[C@]7(C)CC[C@]56C)C4(C)C)O[C@H](C(=O)O)[C@@H](O)[C@@H]3O)OC[C@@H](O)[C@@H]2O)[C@H](O)[C@H](O)[C@H]1O", "note": "(stereo not given in full)", "activity change, negative = thiol reactive": "150% [at 11.5 µM]"}, {"smiles": "CC1(C)O[C@]23C[C@H]1C[C@H](OC(=O)c1ccoc1)[C@]2(C)[C@@H](OC(=O)c1ccoc1)CCC3(C)O", "note": "(stereo not given in full)", "Potency": "inactive"}, {"smiles": "CCC[C@@H]1C[C@@H](C(=O)N[C@H](C(C)Cl)[C@H]2O[C@H](SC)[C@H](O)[C@@H](O)[C@H]2O)N(C)C1", "note": "(stereo not given in full)", "Potency": "inactive"}, {"smiles": "COC1CC(OC2CCC3(C)C(=CCC4C3CCC3(C)C(C(C)O)CCC43O)C2)OC(C)C1OC1OC(C)C(OC2OC(COC3OC(COC4OC(CO)C(O)C(O)C4O)C(O)C(O)C3O)C(O)C(O)C2O)C(OC)C1O", "note": "(stereo not given)", "activity change, negative = thiol reactive": "54% [at 11.5 µM]"}, {"smiles": "C=CC1(C)CC(OC(=O)C(=C)C(O)COC(C)=O)C(C(=C)C(=O)OC)C(O)C1C(=C)CO", "note": "(stereo not given)", "Potency": "inactive"}, {"smiles": "C[C@H](NCc1ccc(OCc2ccccc2F)cc1)C(N)=O", "Potency": "inactive"}, {"smiles": "CO[C@@H](Cc1ccc(OCCc2nc(-c3ccccc3)oc2C)c2ccsc12)C(=O)O", "Potency": "inactive"}, {"smiles": "C=CC1C(O[C@@H]2O[C@H](CO)[C@@H](O)[C@H](O)[C@H]2O)OC=C(C(=O)OC)C1Cc1nccc2c1[nH]c1ccccc12", "note": "(stereo not given in full)", "Potency": "inactive"}, {"smiles": "CC1CCC2(O1)C(C)(C)CC(O[C@@H]1O[C@H](CO[C@@H]3OC[C@](O)(CO)[C@H]3O)[C@@H](O)[C@H](O)[C@H]1O)CC2(C)O", "note": "(stereo not given in full)", "Potency": "13 µM (active)"}, {"smiles": "C=C1CCC2C(C)(COC3OC(COC(=O)CC(=O)O)C(O)C(O)C3O)CCCC2(C)C1CCC1=CCOC1=O", "note": "(stereo not given)", "Potency": "inactive"}, {"smiles": "CC1=C2[C@@H]([C@H](C)CC[C@H]2/C=C(\\C)C(=O)O)[C@H](O)C1", "Potency": "inactive"}, {"smiles": "O=C(O)C[C@@H](NC(=O)c1cc(-c2ccc(-c3ccncc3)cc2)cs1)c1ccccc1", "Potency": "inactive"}, {"smiles": "CCCCNC(=O)[C@@H]1Cc2ccccc2N1C(=O)[C@@H](N)CC", "Potency": "inactive"}]}]}
